# Results taken from PubChem BioAssay (NCI).
# This is part of a sample that, as a whole, favours compounds with a hit. Of some 79,000 tested, about 15% had one in any assay. Values without a mark were called inactive. Activity calls are given as the source filed them. Rule as the data show it: active = growth inhibition above about 70%; inactive = the rest.
# Legend:
# [1] = NCI Yeast Anticancer Drug Screen. Data for the rad52 strain (AID 147);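 also: 0% = growth of vehicle-treated control cultures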; settings: S. cerevisiae rad52 mutant growth inhibition, hits give high values
# Procedure, shortened: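 Inhibition of yeast growth, referenced to vehicle controls, was the measured output for a strain with defective DNA damage repair.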
# [2] = NCI Yeast Anticancer Drug Screen. Data for the wt1 strain (AID 149);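 also: 0% = growth of vehicle-treated wt1 cultures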; settings: S. cerevisiae wt1 strain (SPY 50644) growth inhibition, hits give high values
# Procedure, shortened: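 wt1 strain grown with compound or vehicle; inhibition taken from the growth difference.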
# [3] = NCI Yeast Anticancer Drug Screen. Data for the mgt1 strain (AID 153); settings: S. cerevisiae mgt1 mutant growth inhibition, hits give high values
# Procedure, shortened: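 In the mgt1 strain, test compounds were added and growth inhibition was determined relative to vehicle-treated controls.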
# [4] = NCI Yeast Anticancer Drug Screen. Data for the rad50 strain (AID 155);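 also: 0% = growth of vehicle-only cultures of the same strain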; settings: S. cerevisiae rad50 strain growth inhibition, hits give high values
# Procedure, shortened: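 DNA repair mutant yeast, compound exposure, growth read-out; inhibition is taken relative to vehicle.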
# [5] = NCI Yeast Anticancer Drug Screen. Data for the mec2-1 strain (AID 157); settings: S. cerevisiae mec2-1 strain, hits give high values
# Procedure, shortened: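 Each compound was tested on mec2-1 yeast, a strain altered in DNA damage repair or cell cycle control. Growth inhibition is reported relative to vehicle.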
# [6] = NCI Yeast Anticancer Drug Screen. Data for the sgs1 mgt1 strain (AID 161);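 also: 0% = growth of cultures given vehicle only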; settings: S. cerevisiae sgs1 mgt1 strain, hits give high values
# Procedure, shortened: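 Read-out: growth inhibition vs vehicle controls. Cells: mutant yeast strain deficient in DNA damage repair.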
# [7] = NCI Yeast Anticancer Drug Screen. Data for the CLN2oe strain (AID 163);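 also: 0% = growth of vehicle-only control cultures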; settings: S. cerevisiae CLN2oe strain, hits give high values
# Procedure, shortened: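 First, the altered yeast strain was treated with each compound; second, its growth was measured; finally, inhibition was derived by comparison with vehicle controls.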
# [8] = NCI Yeast Anticancer Drug Screen. Data for the cln2 rad14 strain (AID 165);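 also: 0% = growth equal to vehicle treated cultures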; settings: S. cerevisiae cln2 rad14 strain, hits give high values
# Procedure, shortened: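 Test compounds were added to cln2 rad14 yeast cultures; inhibition of growth was then determined by comparison with vehicle treatment.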
# [9] = NCI Yeast Anticancer Drug Screen. Data for the bub3 strain (AID 167); settings: S. cerevisiae bub3 mutant strain, hits give high values
# Procedure, shortened: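 In this screen, a yeast mutant lacking normal mitotic checkpoint function is challenged with compound. Relative growth versus vehicle gives the inhibition value.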
# [10] = NCI Yeast Anticancer Drug Screen. Data for the wt2 strain (AID 169);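 also: 0% = growth of vehicle-treated yeast cultures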; settings: S. cerevisiae wt2 strain growth inhibition, hits give high values
# Procedure, shortened: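 The panel's yeast strains carry defined changes in DNA repair or cell cycle genes. Each strain is grown with compound, and growth loss is scored relative to vehicle.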
# [11] = NCI Yeast Anticancer Drug Screen. Data for the mlh1 strain (AID 171);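 also: 0% = growth of vehicle-treated control cultures of the same strain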; settings: S. cerevisiae mlh1 strain growth inhibition, hits give high values
# Procedure, shortened: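 Inhibition values reflect reduced yeast growth in the presence of compound, referenced to vehicle controls, using a strain chosen for its alteration in DNA repair or cell cycle control.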
# [12] = NCI Yeast Anticancer Drug Screen. Data for the sgs1 strain (AID 173);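 also: 0% = growth of vehicle-only control cultures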; settings: S. cerevisiae sgs1 mutant, hits give high values
# Procedure, shortened: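 Vehicle-treated cultures served as reference for growth inhibition of a yeast strain altered in DNA damage repair or cell cycle control after compound exposure.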
# [13] = NCI Yeast Anticancer Drug Screen. Data for the mlh1 rad18 strain (AID 175); settings: S. cerevisiae mlh1 rad18 strain growth inhibition, hits give high values
# Procedure, shortened: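 Inhibition values reflect reduced growth of mutant yeast versus vehicle-treated controls following compound exposure; the mutations affect DNA damage repair.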
# [14] = NCI Yeast Anticancer Drug Screen. Data for the rad18 strain (AID 177); settings: S. cerevisiae rad18 mutant growth inhibition, hits give high values
# Procedure, shortened: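 Steps: expose repair-mutant yeast to compound; measure growth; express as inhibition relative to vehicle control.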
# [15] = NCI Yeast Anticancer Drug Screen. Data for the rad14 strain (AID 159);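 also: 0% = growth of vehicle-treated control cultures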; settings: S. cerevisiae rad14 strain growth inhibition, hits give high values
# Procedure, shortened: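 DNA repair-defective yeast, compound-exposed; % growth inhibition derived by comparison with vehicle-treated controls.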
# [16] = at 5.0 µM (retest, dose inferred, filed as 0.5)
# [17] = at 50.0 µM (retest, dose inferred, filed as 5.0)
smiles,measurement,setting,value
Cc1ccc2c(c1N)C(=O)c1ccccc1C2=O,growth inhibition,[1]; at 1.2 µM,8%
same,growth inhibition,[1]; at 3.7 µM,22%
same,growth inhibition,[1]; at 11.0 µM,47%
same,growth inhibition,[1]; at 33.0 µM,73% (active)
same,growth inhibition,[1]; at 100.0 µM,73% (active)
same,growth inhibition,[2]; at 1.2 µM,-3%
same,growth inhibition,[2]; at 3.7 µM,-1%
same,growth inhibition,[2]; at 11.0 µM,6%
same,growth inhibition,[2]; at 33.0 µM,5%
same,growth inhibition,[2]; at 100.0 µM,5%
same,growth inhibition,[3]; at 1.2 µM,-3%
same,growth inhibition,[3]; at 3.7 µM,-3%
same,growth inhibition,[3]; at 11.0 µM,6%
same,growth inhibition,[3]; at 33.0 µM,-8%
same,growth inhibition,[3]; at 100.0 µM,6%
same,growth inhibition,[4]; at 1.2 µM,5%
same,growth inhibition,[4]; at 3.7 µM,19%
same,growth inhibition,[4]; [16],59%
same,growth inhibition,[4]; at 11.0 µM,40%
same,growth inhibition,[4]; at 33.0 µM,62%
same,growth inhibition,[4]; [17],91% (active)
same,growth inhibition,[4]; at 50.0 µM,30.5%
same,growth inhibition,[4]; at 100.0 µM,63%
same,growth inhibition,[5]; at 1.2 µM,2%
same,growth inhibition,[5]; at 3.7 µM,4%
same,growth inhibition,[5]; [16],8%
same,growth inhibition,[5]; at 11.0 µM,8%
same,growth inhibition,[5]; at 33.0 µM,11%
same,growth inhibition,[5]; [17],36%
same,growth inhibition,[5]; at 50.0 µM,42%
same,growth inhibition,[5]; at 100.0 µM,15%
same,growth inhibition,[6]; [16],7%
same,growth inhibition,[6]; [17],42%
same,growth inhibition,[6]; at 50.0 µM,45.2%
same,growth inhibition,[7]; at 1.2 µM,-4%
same,growth inhibition,[7]; at 3.7 µM,-3%
same,growth inhibition,[7]; at 11.0 µM,-4%
same,growth inhibition,[7]; at 33.0 µM,-4%
same,growth inhibition,[7]; at 100.0 µM,6%
same,growth inhibition,[8]; [16],6%
same,growth inhibition,[8]; [17],14%
same,growth inhibition,[8]; at 50.0 µM,40.8%
same,growth inhibition,[9]; at 1.2 µM,2%
same,growth inhibition,[9]; at 3.7 µM,13%
same,growth inhibition,[9]; [16],-9%
same,growth inhibition,[9]; at 11.0 µM,31%
same,growth inhibition,[9]; at 33.0 µM,37%
same,growth inhibition,[9]; [17],62%
same,growth inhibition,[9]; at 50.0 µM,61.4%
same,growth inhibition,[9]; at 100.0 µM,35%
same,growth inhibition,[10]; at 1.2 µM,-3%
same,growth inhibition,[10]; at 3.7 µM,1%
same,growth inhibition,[10]; at 11.0 µM,6%
same,growth inhibition,[10]; at 33.0 µM,10%
same,growth inhibition,[10]; at 100.0 µM,8%
same,growth inhibition,[11]; at 1.2 µM,-3%
same,growth inhibition,[11]; at 3.7 µM,-1%
same,growth inhibition,[11]; at 11.0 µM,10%
same,growth inhibition,[11]; at 33.0 µM,5%
same,growth inhibition,[11]; at 100.0 µM,4%
same,growth inhibition,[12]; at 1.2 µM,-4%
same,growth inhibition,[12]; at 3.7 µM,-3%
same,growth inhibition,[12]; at 11.0 µM,1%
same,growth inhibition,[12]; at 33.0 µM,7%
same,growth inhibition,[12]; at 100.0 µM,5%
same,growth inhibition,[13]; [16],15%
same,growth inhibition,[13]; [17],45%
same,growth inhibition,[13]; at 50.0 µM,71.8% (active)
same,growth inhibition,[14]; at 1.2 µM,-4%
same,growth inhibition,[14]; at 3.7 µM,1%
same,growth inhibition,[14]; at 11.0 µM,5%
same,growth inhibition,[14]; at 33.0 µM,3%
same,growth inhibition,[14]; at 100.0 µM,13%
Cc1nc(Cl)c(CBr)c(Cl)n1,growth inhibition,[4]; [16],38%
same,growth inhibition,[4]; [17],99% (active)
same,growth inhibition,[4]; at 50.0 µM,67.8%
same,growth inhibition,[5]; [16],44%
same,growth inhibition,[5]; [17],100% (active)
same,growth inhibition,[5]; at 50.0 µM,70.2% (active)
same,growth inhibition,[6]; [16],43%
same,growth inhibition,[6]; [17],100% (active)
same,growth inhibition,[6]; at 50.0 µM,32.6%
same,growth inhibition,[8]; [16],40%
same,growth inhibition,[8]; [17],100% (active)
same,growth inhibition,[8]; at 50.0 µM,33.8%
same,growth inhibition,[9]; [16],54%
same,growth inhibition,[9]; [17],100% (active)
same,growth inhibition,[9]; at 50.0 µM,52.5%
same,growth inhibition,[13]; [16],50%
same,growth inhibition,[13]; [17],99% (active)
COC(=O)C1C2c3ccccc3C(c3ccccc32)C1C(=O)OC (stereo not drawn),growth inhibition,[2]; at 1.2 µM,7%
same,growth inhibition,[2]; at 3.7 µM,5%
same,growth inhibition,[2]; at 11.0 µM,5%
same,growth inhibition,[2]; at 33.0 µM,8%
same,growth inhibition,[2]; at 100.0 µM,7%
same,growth inhibition,[3]; at 1.2 µM,-2%
same,growth inhibition,[3]; at 3.7 µM,-1%
same,growth inhibition,[3]; at 11.0 µM,-2%
same,growth inhibition,[3]; at 33.0 µM,2%
same,growth inhibition,[3]; at 100.0 µM,11%
same,growth inhibition,[4]; at 1.2 µM,4%
same,growth inhibition,[4]; at 3.7 µM,1%
same,growth inhibition,[4]; [16],6%
same,growth inhibition,[4]; at 11.0 µM,3%
same,growth inhibition,[4]; at 33.0 µM,7%
same,growth inhibition,[4]; [17],47%
same,growth inhibition,[4]; at 50.0 µM,14.8%
same,growth inhibition,[4]; at 100.0 µM,7%
same,growth inhibition,[5]; at 1.2 µM,-2%
same,growth inhibition,[5]; at 3.7 µM,-3%
same,growth inhibition,[5]; [16],-3%
same,growth inhibition,[5]; at 11.0 µM,-1%
same,growth inhibition,[5]; at 33.0 µM,0%
same,growth inhibition,[5]; [17],15%
same,growth inhibition,[5]; at 50.0 µM,41.5%
same,growth inhibition,[5]; at 100.0 µM,9%
same,growth inhibition,[15]; at 1.2 µM,2%
same,growth inhibition,[15]; at 3.7 µM,2%
same,growth inhibition,[15]; at 11.0 µM,0%
same,growth inhibition,[15]; at 33.0 µM,8%
same,growth inhibition,[15]; at 100.0 µM,13%
same,growth inhibition,[6]; [16],5%
same,growth inhibition,[6]; [17],70% (active)
same,growth inhibition,[6]; at 50.0 µM,72.5% (active)
same,growth inhibition,[7]; at 1.2 µM,2%
same,growth inhibition,[7]; at 3.7 µM,-1%
same,growth inhibition,[7]; at 11.0 µM,0%
same,growth inhibition,[7]; at 33.0 µM,7%
same,growth inhibition,[7]; at 100.0 µM,17%
same,growth inhibition,[8]; [16],-3%
same,growth inhibition,[8]; [17],28%
same,growth inhibition,[8]; at 50.0 µM,8.85%
same,growth inhibition,[9]; at 1.2 µM,-1%
same,growth inhibition,[9]; at 3.7 µM,-2%
same,growth inhibition,[9]; [16],19%
same,growth inhibition,[9]; at 11.0 µM,-4%
same,growth inhibition,[9]; at 33.0 µM,1%
same,growth inhibition,[9]; [17],27%
same,growth inhibition,[9]; at 50.0 µM,14.4%
same,growth inhibition,[9]; at 100.0 µM,2%
same,growth inhibition,[10]; at 1.2 µM,-2%
same,growth inhibition,[10]; at 3.7 µM,-6%
same,growth inhibition,[10]; at 11.0 µM,-1%
same,growth inhibition,[10]; at 33.0 µM,5%
same,growth inhibition,[10]; at 100.0 µM,-1%
same,growth inhibition,[11]; at 1.2 µM,-2%
same,growth inhibition,[11]; at 3.7 µM,-2%
same,growth inhibition,[11]; at 11.0 µM,-3%
same,growth inhibition,[11]; at 33.0 µM,1%
same,growth inhibition,[11]; at 100.0 µM,11%
same,growth inhibition,[12]; at 1.2 µM,-6%
same,growth inhibition,[12]; at 3.7 µM,-17%
same,growth inhibition,[12]; at 11.0 µM,-11%
same,growth inhibition,[12]; at 33.0 µM,-4%
same,growth inhibition,[12]; at 100.0 µM,2%
same,growth inhibition,[13]; [16],17%
same,growth inhibition,[13]; [17],69%
same,growth inhibition,[13]; at 50.0 µM,17.1%
same,growth inhibition,[14]; at 1.2 µM,0%
same,growth inhibition,[14]; at 3.7 µM,2%
same,growth inhibition,[14]; at 11.0 µM,4%
same,growth inhibition,[14]; at 33.0 µM,7%
same,growth inhibition,[14]; at 100.0 µM,8%
